Inconclusive results are not listed. The source made the active and inactive calls. Unless noted, calls come from the whole dose curve; as a rule, active = well fitted curve in the direction sought with a large enough effect; inconclusive = small, poorly fitted or top-dose-only effect, or another doubt; inactive = no such curve, though single readings can be large; an effect the other way counts as inactive or inconclusive.
How the values were obtained:
[1] = Cell Viability - LYMP2-001 (AID 921);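 note: series mostly up to about 92 µM; 0% = DMSO only and full inhibition = tetraoctylammonium bromide control wells; nearly all actives have a fitted effect of over 70% in size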
Outline: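 A lymphoblastoid cell line of human origin was treated with library compounds across a concentration series for 24 hours, and viable cell number was estimated from ATP-driven luciferase light output. Hill modeling gave AC50.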

[2] = MultiTox-Fluor Cytotoxicity Assay - LYMP1-001 - Dead Cells (AID 946);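 note: 0% = DMSO and 100% = tetraoctylammonium bromide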
Outline: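 In this qHTS, 15 uM tetraoctylammonium bromide defined 100% and DMSO defined basal activity. Lymphoblastoid cells (LYMP1-001, 2500 per well) received compound for 16 hr at 37 C before a fluorogenic dead-cell substrate readout at 485/520 nm.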

[3] = MultiTox-Fluor Cytotoxicity Assay - LYMP1-001 - Live Cells (AID 947);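 note: 0% = DMSO only and full inhibition = tetraoctylammonium bromide control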
[4] = Cell Viability - LYMP1-002 - Assay at 16 hr (AID 948);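 note: 0% = DMSO alone and full effect = 92 µM tetraoctylammonium bromide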
Outline: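 In this qHTS, lymphoblastoid LYMP1-002 cells (human) receive compounds for 16 hr at 37 C. Viability is taken from CellTiter-Glo ATP luminescence, and AC50 derives from standard Hill fits.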

[5] = MultiTox-Fluor Cytotoxicity Assay - LYMP1-002 - Live Cells (AID 955); note: % is set by controls: 0 for no effect and ±100 for the full control effect
Outline: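 Human lymphoblastoid LYMP1-002 cells, 2500/well in complete medium, rested 5 hr at 37 C, then exposed to compounds for 16 hr at 37 C. Live-cell protease cleavage of GF-AFC read by fluorescence (Ex/Em 405/510) after 60 min at room temperature; AC50 from Hill fits.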

[6] = MultiTox-Fluor Cytotoxicity Assay - LYMP1-002 - Dead Cells (AID 960);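 note: 0% = DMSO and 100% = tetraoctylammonium bromide; nearly all actives have a fitted effect of over 60% in size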
Outline: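 Human lymphoblastoid cells (LYMP1-002), 2500/well in complete medium, were exposed to compounds for 16 hr at 37 C. Dead-cell protease activity was read as bis-AAF-R110 fluorescence (Ex/Em 485/520), normalized to DMSO and 15 uM tetraoctylammonium bromide; AC50 from Hill fits.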

[7] = MultiTox-Fluor Cytotoxicity Assay - LYMP1-003 - Dead Cells (AID 961);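 note: 0% = DMSO and 100% = tetraoctylammonium bromide; nearly all actives have a fitted effect of over 70% in size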
Outline: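 Acute toxicity is scored as increased dead-cell protease activity in human lymphoblastoid LYMP1-003 cells after 16 h compound exposure in complete culture medium. Activity is normalized to DMSO basal and 15 uM tetraoctylammonium bromide as full response.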

[8] = MultiTox-Fluor Cytotoxicity Assay - LYMP1-003 - Live Cells (AID 962);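 note: 0% = DMSO only and full loss = 92 µM tetraoctylammonium bromide; cytotoxic hits lower the live-cell protease signal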
Outline: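 LYMP1-003 human lymphoblastoid cells (2500/well) in complete medium were preincubated 5 hr at 37 C, then exposed to compounds for 16 hr at 37 C. Live-cell protease cleavage of GF-AFC read by fluorescence (Ex/Em 405/510); AC50 from Hill fits.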

[9] = Cell Viability - LYMP1-003 - Assay at 24 hr (AID 963);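 note: plate controls were DMSO only for no effect and tetraoctylammonium bromide positive control for full effect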
Outline: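 Human lymphoblastoid LYMP1-003 cells (2500/well) were rested 5 hr at 37 C, then exposed to compounds in complete medium for 24 hr at 37 C. Cellular ATP was quantified by CellTiter-Glo luminescence, and AC50 values came from Hill fits of concentration-response data.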

[10] = Cell Viability - LYMP1-003 - Assay at 40 hr (AID 964); note: series mostly up to about 92 µM; % is set by controls: 0 for no effect and ±100 for the full control effect; nearly all actives have a fitted effect of over 60% in size
Outline: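 Human lymphoblastoid LYMP1-003 cells, 2500/well in complete medium, rested 5 hr at 37 C, then exposed to compounds for 40 hr at 37 C. Viability read as intracellular ATP by CellTiter-Glo luminescence; AC50 from Hill fits of concentration-response data.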

[11] = Cell Viability - LYMP2-004 (AID 966);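 note: plate controls were DMSO only for no effect and tetraoctylammonium bromide control for full effect; nearly all actives have a fitted effect of over 65% in size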
Outline: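 Human lymphoblastoid cells (2500/well) in complete medium were treated with compounds for 24 hr at 37 C, then intracellular ATP was measured by CellTiter-Glo luminescence. AC50 values came from Hill-equation fits of concentration-response data.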

[12] = Cell Viability - LYMP2-005 (AID 967);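 note: series mostly up to about 92 µM; plate controls were DMSO only for no effect and 92 µM tetraoctylammonium bromide control for full effect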
Outline: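 Luciferase-based ATP quantitation served as the viability measure in human lymphoblastoid LYMP2-005 cells exposed to test compounds for 24 h at 37 C in complete culture medium. Potency (AC50) was obtained by fitting concentration-response curves with the Hill equation.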

[13] = Cell Viability - LYMP2-009 (AID 968);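 note: series mostly up to about 92 µM; 0% = DMSO alone and the full-kill end = tetraoctylammonium bromide at 92 µM; nearly all actives have a fitted effect of over 55% in size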
[14] = Cell Viability - LYMP2-011 (AID 969);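 note: 0% = DMSO only and full inhibition = 92 µM tetraoctylammonium bromide; nearly all actives have a fitted effect of over 60% in size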
Outline: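 Human lymphoblastoid cells (2500/well) were plated in complete medium, preincubated 5 hr at 37 C, then exposed to compounds for 24 hr at 37 C. Intracellular ATP was read by CellTiter-Glo luminescence, and AC50 came from Hill-equation concentration-response fits.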

[15] = qHTS Assay for Identification of Small Molecule Agonists for Hypoxia Response Element Signaling Pathway (AID 914; active = well fitted activation curve with a large enough effect in the signal ratio, with a control signal flat, not every such curve was filed as active; the % refers to the signal ratio; note: % of control where 0% means no effect); conditions: ME-180 (cervical carcinoma) HRE-bla reporter, beta-lactamase ratio, CoCl2, 17 h; stronger effect = higher value
Outline: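 Cells were plated overnight, pin-dosed with compound in a titration series, co-stimulated with EC50 CoCl2 and incubated 17 hours at 37 degrees Celsius. CCF4 substrate was then loaded, and AC50 values came from the 460nm/530nm ratio.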

[16] = Confirmation and Secondary Assay for Modulators of Hemoglobin Beta Chain Splicing at IVS2 705 locus (AID 930);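 note: HeLa cells stably expressing the EGFP-705 splicing reporter; GFP fluorescence per well restored by corrected splicing of the IVS2-705 intron in EGFP; series mostly up to about 46 µM; % of control where 0% means no effect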
Outline: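 Splice-correction reporter: EGFP cDNA split by beta-globin intron 2 bearing the 705 mutation, stably in HeLa. Compound incubation 2 days, 37C; fluorescent objects 5-250 µm summed per well.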

c1ccc2ccccc2c1
inactive: Potency [1] | Potency [2] | outcome [3] | Potency [4] | Potency [5] | Potency [6] | Potency [7] | outcome [8] | Potency [9] | Potency [10] | Potency [11] | Potency [12] | Potency [13] | Potency [14]

OCc1ccccc1
inactive: Potency [1] | Potency [2] | outcome [3] | Potency [4] | Potency [5] | Potency [6] | Potency [7] | outcome [8] | Potency [9] | Potency [10] | Potency [11] | Potency [12] | Potency [13] | Potency [14]

Oc1ccc(/C=C/c2cc(O)cc(O)c2)cc1
inactive: Potency [1] | Potency [2] | outcome [3] | Potency [4] | Potency [5] | Potency [6] | Potency [7] | outcome [8] | Potency [9] | Potency [11] | Potency [13] | Potency [14]

C[C@H](CCC(=O)O)[C@H]1CC[C@H]2[C@@H]3[C@H](O)C[C@@H]4C[C@H](O)CC[C@]4(C)[C@H]3C[C@H](O)[C@]12C
inactive: Potency [1] | Potency [2] | outcome [3] | Potency [4] | Potency [5] | Potency [6] | Potency [7] | outcome [8] | Potency [9] | Potency [10] | Potency [11] | Potency [12] | Potency [13] | Potency [14]

Oc1cccc(O)c1O
inactive: Potency [1] | Potency [2] | outcome [3] | Potency [4] | Potency [5] | Potency [6] | Potency [7] | outcome [8] | Potency [9] | Potency [12] | Potency [14]

Cc1cccc(C)c1NC(=O)C1CCCCN1C (configuration not stated)
inactive: activation [15] 5.97% | Potency [16]

CC1=CC(=O)NS(=O)(=O)O1
inactive: Potency [1] | Potency [2] | outcome [3] | Potency [4] | Potency [5] | Potency [6] | Potency [7] | outcome [8] | Potency [9] | Potency [10] | Potency [11] | Potency [13] | Potency [14]

Cc1ncc[nH]1
inactive: Potency [1] | Potency [2] | outcome [3] | Potency [4] | Potency [5] | Potency [6] | Potency [7] | outcome [8] | Potency [9] | Potency [10] | Potency [11] | Potency [12] | Potency [13] | Potency [14]

C/C=C/C=C/C(=O)O
inactive: Potency [1] | Potency [2] | outcome [3] | Potency [4] | Potency [5] | Potency [6] | Potency [7] | outcome [8] | Potency [9] | Potency [10] | Potency [11] | Potency [12] | Potency [13] | Potency [14]

[O-][N+](=Nc1ccccc1)c1ccccc1
inactive: Potency [1] | Potency [2] | outcome [3] | Potency [4] | Potency [5] | Potency [6] | Potency [7] | outcome [8] | Potency [9] | Potency [10] | Potency [11] | Potency [12] | Potency [13] | Potency [14]
